Records with an inconclusive call do not appear. Calls of active or inactive are those of the source. Calls follow the shape of the dose curve; as a rule, active = well fitted cell-killing curve with a large enough effect in the repeat runs; inconclusive = weak or mixed curves, or effect the other way; inactive = flat fitted curve, though single readings scatter. Positions of bridges follow the written chain, without caps; N, C: chain ends. Non-standard residues stand in square brackets, D forms with d. Residues, ends and D or L forms follow the SMILES beside them. hArg = N=C(N)NCCCC[C@H](N)C(=O)O; Mpa = O=C(O)CCS
% is scaled to controls: 0 for no effect and ±100 for the full control effect.

This assay can be described thus: qHTS assay to identify small molecule antagonists of the androgen receptor (AR) signaling pathway using the MDA cell line in the presence of 0.5 nM R1881 - cell viability counter screen (AID 1259242). Also: nearly all actives have a fitted effect of over 45% in size. Particulars: MDA-kb2 viability, CellTiter-Fluor protease fluorescence, 16 h; series mostly up to 92.4 µM; viability change, negative = cytotoxic: at the top concentration. The source says:
U.S. Tox21 Program National Center for Advancing Translational Sciences [NCATS] NIH Chemical Genomics Center [NCGC] U.S. Environmental Protection Agency [EPA] National Institutes of Environmental Health Sciences [NIEHS] National Toxicology Program [NTP] U.S. Food and Drug Administration [FDA] Tox21 Assay Overview: Androgen receptor (AR) is an important member of the nuclear receptor family. Its signaling plays a critical role in AR-dependent prostate cancer and other androgen related diseases. Considerable attention has been given in the past decades to develop methods to study and screen for the environmental chemicals that have the potential to interfere with metabolic homeostasis, reproduction, developmental and behavioral functions. Therefore AR binding assay for screening androgen antagonists can be used to identify potential endocrine disruptors. MDA-kb2 cells (from ATCC, deposited by Wilson et al.) were used to screen for AR inhibitors against Tox21 compound libraries. These cells are human breast carcinoma cells that were stably transfected with a luciferase reporter gene under control of the MMTV promoter that contains response elements for both androgen receptor (AR) and glucocorticoid receptor (GR). The current screening for identification of AR inhibitors against Tox21 libraries used lower concentration of (0.5 nM) R1881 as a stimulator. The cytotoxicity of the Tox21 compound libraries against MDA-kb2 cell line was tested by measuring live-cell protease activity using CellTiter-Fluor assay in the same wells.
Tox21 Assay Protocol Summary: MDA-kb2 cells (cells cultured without CO2) were dispensed at 3,000 cells/well in 4 uL of culture medium into white wall/solid-bottom 1536-well plates (Corning Life Sciences, Corning, NY) using a Multidrop Combi (ThermoFisher Scientific, Waltham, MA) dispenser. After the assay plates were incubated at a 37C and 0% CO2 for 5 hr, 23 nL of compounds dissolved in DMSO, positive controls or DMSO only was transferred to the assay plate by a Pintool station (Kalypsys, San Diego, CA). The transfer of compounds was followed by the addition of 1 uL of 0.5 nM (final concentration) agonist (R1881)/culture medium using a Flying Reagent Dispenser (FRD, Aurora Discovery, San Diego, CA). The plates were incubated at 37C and 0% CO2 for 16 hr. For cytotoxicity assay, 1 uL of CellTiter-Fluor reagent (Promega Corporation, Madison, WI) was added to each well using the FRD and after 30 min incubation at 37C and 0% CO2, The fluorescence intensity was measured using ViewLux plate reader (PerkinElmer, Shelton, CT).
Consider `Cc1c(NC(=O)c2cccnc2)c(=O)n(-c2ccccc2)n1C`, for which the “viability change, negative = cytotoxic” value was 4.21% [at 42.5 µM] (inactive).

As to `CCC(=O)CC`, the “viability change, negative = cytotoxic” value is 0.229% (inactive).

As to `COc1ccc2c(c1)c1c3n2CCN(C)C3=NCC1`, the “viability change, negative = cytotoxic” value was -3.19% [at 42.5 µM] (inactive).

Consider `CC(C)(C)NC[C@H](O)COc1cccc2c1CCCC2=O`, for which the “viability change, negative = cytotoxic” value was -0.823% [at 42.5 µM] (inactive).

As to `C=CCN1C[C@H](C(=O)N(CCCN(C)C)C(=O)NCC)C[C@@H]2c3cccc4[nH]cc(c34)C[C@H]21`, the “viability change, negative = cytotoxic” value was -14.9% [at 42.5 µM] (inactive).

With `CC(C)[C@H]1CC[C@H](C)C[C@@H]1O`, the “viability change, negative = cytotoxic” value is 3.93% (inactive).

With `CC1c2ccccc2CN1NC(=O)c1ccc(Cl)c(S(N)(=O)=O)c1` (stereo not given), the “viability change, negative = cytotoxic” value was -0.933% [at 42.5 µM] (inactive).

With `CC(S)C(C)S` (stereo not given), the “viability change, negative = cytotoxic” value was -2.35% (inactive).

Consider `Cn1c(=O)c2[nH]c(Br)nc2n(C)c1=O`, for which the “viability change, negative = cytotoxic” value is 1.12% [at 42.5 µM] (inactive).

In the case of `NC(=O)[C@@H]1CSSCCC(=O)N[C@@H](CCCCN=C(N)N)C(=O)NCC(=O)N[C@@H](CC(=O)O)C(=O)N[C@@H](Cc2c[nH]c3ccccc23)C(=O)N2CCC[C@H]2C(=O)N1` ([Mpa][hArg]GDWPC-NH2; disulfide 1-7), the “viability change, negative = cytotoxic” value was -0.98% [at 42.5 µM] (inactive).

On to `CN1CCOC(c2ccccc2)c2ccccc2C1` (stereo not given), for which the “viability change, negative = cytotoxic” value was 5.77% [at 42.5 µM] (inactive).

On to `CCCC(=O)OC/C=C(\C)CCC=C(C)C`, for which the “viability change, negative = cytotoxic” value is -1.31% (inactive).

In the case of `Cc1ccc(N)cc1S(=O)(=O)O`, the “viability change, negative = cytotoxic” value was -6.33% (inactive).

For `c1ccc(B(c2ccccc2)c2ccccc2)cc1`, the “viability change, negative = cytotoxic” value was 1.04% (inactive).

For `CC(=O)OC(C)=O`, the “viability change, negative = cytotoxic” value was 5.5% (inactive).

For `C=CC(=O)CCCCC`, the “viability change, negative = cytotoxic” value is -1.07% (inactive).

In the case of `CC(C)=CCC/C(C)=C/COC=O`, the “viability change, negative = cytotoxic” value was 2.37% (inactive).

Regarding `CC1(C)Cc2cccc(N)c2O1`, the “viability change, negative = cytotoxic” value was 2% (inactive).

Turning to `O=C1CCC(=O)N1Cl`, the “viability change, negative = cytotoxic” value was -1.49% (inactive).

As for `CCCCCCCCCCCCCCC(=O)NC(CO)CCCCCCCCCCCCCC` (stereo not given), the “viability change, negative = cytotoxic” value is 4.52% (inactive).

Take `COC(=O)c1cccc(Cl)c1`: the “viability change, negative = cytotoxic” value is -0.92% (inactive).

Regarding `O=[N+]([O-])c1c(Cl)cc(Cl)cc1Cl`, the “viability change, negative = cytotoxic” value was 2.42% (inactive).

As to `CC(=O)C1C(=O)C=C(C)OC1=O` (stereo not given), the “viability change, negative = cytotoxic” value was 0.558% (inactive).

Regarding `CC(=O)CCc1ccc(OC(C)=O)cc1`, the “viability change, negative = cytotoxic” value was -2.44% (inactive).

Consider `C=CCOC(=O)CCCCCC`, for which the “viability change, negative = cytotoxic” value was 2.24% (inactive).

On to `CCC(=O)c1c(O)cc(O)cc1O`, for which the “viability change, negative = cytotoxic” value was 2.74% [at 42.5 µM] (inactive).

On to `CC(O)COC(C)(C)C` (stereo not given), for which the “viability change, negative = cytotoxic” value was 0.516% (inactive).

For `Nc1nc(-c2ccccc2)c(Br)c(=O)[nH]1`, the “viability change, negative = cytotoxic” value was 5.07% [at 42.5 µM] (inactive).

Consider `O=C(O)CCCCCC(=O)O`, for which the “viability change, negative = cytotoxic” value was 3.04% (inactive).

As to `NCC1(Cc2noc(=O)[nH]2)CCCCC1`, the “viability change, negative = cytotoxic” value was 3.47% (inactive).

With `CCCCSCCCC`, the “viability change, negative = cytotoxic” value is 1.6% (inactive).

In the case of `N#CCC(=O)NN`, the “viability change, negative = cytotoxic” value is -3.72% [at 42.5 µM] (inactive).

On to `CCCCOC(=O)C(C)O` (stereo not given), for which the “viability change, negative = cytotoxic” value was -1.58% (inactive).

As to `O=NN(CCCl)C(=O)NC1CCCCC1`, the “viability change, negative = cytotoxic” value is -2.2% [at 42.5 µM] (inactive).

On to `COC(C)(OC)OC`, for which the “viability change, negative = cytotoxic” value is 2.54% (inactive).

In the case of `Cc1ccc(C)c([N+](=O)[O-])c1`, the “viability change, negative = cytotoxic” value is 0.475% (inactive).

Turning to `Cc1cc(C)c(C(=O)O)c(C)c1`, the “viability change, negative = cytotoxic” value is 0.203% (inactive).

Consider `C[C@]12CCC(=O)C=C1CC[C@H]1[C@@H]3CC[C@](O)(C(=O)CO)[C@@]3(C)C[C@H](O)[C@@]12F`, for which the “viability change, negative = cytotoxic” value is 2.14% [at 42.5 µM] (inactive).

With `O=C1c2ccccc2C(=O)c2cc(Cl)ccc21`, the viability change, negative = cytotoxic is 2.58% [at 8.39 µM] (inactive).

Take `CCCC(CC)c1ccccc1` (stereo not given): the “viability change, negative = cytotoxic” value was 3.37% (inactive).

(Values after PubChem BioAssay (Tox21).)
